Test results taken from PubChem BioAssay AID1159580 (chemical genetic matrix, 2015).
Screen size: about 5,500 compounds; about 2,000 (36%) were called active. Inconclusive results (about 18%) are left out. No stated cut-off is given here; in the data, active means normalized growth mostly below about 0.91 (no sharp cut-off); inconclusive means no clear call, values can overlap the other calls; inactive means mostly above about 0.92. The list shows a part of the results.

Test: chemical genetic growth profiling, strain panel (AID 1159580);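 further: tested at 20 µM; growth read once vehicle control cultures reached saturation at 30 °C; 1 = growth at the plate median or of vehicle wells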
Conditions: S. cerevisiae deletion strains, growth OD

Measured: normalized growth

C=C1CCC2(OC1)OC1CC3C4CC=C5CC(O)CC(O)C5(C)C4CCC3(C)C1C2C (centres undefined)
active: locus YAL026C, strain drs2, stronger effect = lower value 0.87 | locus YBR009C, strain hhf1, stronger effect = lower value 0.873 | locus YDR137W, strain rgp1, stronger effect = lower value 0.586 | locus YDR335W, strain msn5, stronger effect = lower value 0.899 | locus YGL253W, strain hxk2, stronger effect = lower value 0.855 | locus YHR142W, strain chs7, stronger effect = lower value 0.749 | locus YJL129C, strain trk1, stronger effect = lower value 0.853 | locus YJL164C, strain tpk1, stronger effect = lower value 0.886 | locus YLR262C, strain YPT6 (second series), stronger effect = lower value 0.548 | locus YMR205C, strain PFK2, stronger effect = lower value 0.865 | locus YNL071W, strain lat1, stronger effect = lower value 0.846 | locus YOR270C, strain vph1, stronger effect = lower value 0.771 | locus YPL051W, strain arl3, stronger effect = lower value 0.907
inactive: locus YAL021C, strain ccr4, stronger effect = lower value 0.929 | locus YAL030W, strain snc1, stronger effect = lower value 1.01 | locus YBL061C, strain skt5, stronger effect = lower value 1.01 | locus YBR023C, strain chs3, stronger effect = lower value 0.976 | locus YBR171W, strain sec66, stronger effect = lower value 1.01 | locus YBR231C, strain swc5, stronger effect = lower value 1.03 | locus YBR279W, strain paf1, stronger effect = lower value 0.995 | locus YCL011C, strain gbp2, stronger effect = lower value 0.914 | locus YCL016C, strain dcc1, stronger effect = lower value 0.979 | locus YCL069W, strain vba3, stronger effect = lower value 0.939 | locus YCR088W, strain abp1, stronger effect = lower value 0.984 | locus YDL005C, strain med2, stronger effect = lower value 0.995 | locus YDL040C, strain nat1, stronger effect = lower value 1.01 | locus YDR001C, strain nth1, stronger effect = lower value 1.01 | locus YDR069C, strain doa4, stronger effect = lower value 1.01 | locus YDR159W, strain sac3, stronger effect = lower value 0.916 | locus YDR195W, strain ref2 0.889 | locus YDR297W, strain sur2, stronger effect = lower value 1.01 | locus YDR334W, strain swr1, stronger effect = lower value 1.01 | locus YDR392W, strain spt3, stronger effect = lower value 0.819 | locus YEL003W, strain gim4, stronger effect = lower value 0.99 | locus YEL037C, strain rad23, stronger effect = lower value 1 | locus YEL061C, strain CIN8 (second series), stronger effect = lower value 0.94 | locus YER015W, strain faa2, stronger effect = lower value 1 | locus YER016W, strain bim1, stronger effect = lower value 0.992 | locus YER111C, strain swi4, stronger effect = lower value 0.958 | locus YER155C, strain BEM2 (second series), stronger effect = lower value 1.01 | locus YFR010W, strain ubp6, stronger effect = lower value 0.97 | locus YGL167C, strain pmr1, stronger effect = lower value 1.02 | locus YGL173C, strain kem1, stronger effect = lower value 1.01 | locus YGL227W, strain vid30, stronger effect = lower value 0.976 | locus YGL240W, strain doc1, stronger effect = lower value 1 | locus YHR013C, strain ard1, stronger effect = lower value 1.06 | locus YHR027C, strain rpn1, stronger effect = lower value 0.966 | locus YJL092W, strain hpr5, stronger effect = lower value 0.978 | locus YJL095W, strain BCK1 (second series), stronger effect = lower value 0.966 | locus YJL115W, strain asf1, stronger effect = lower value 1.01 | locus YJL154C, strain vps35, stronger effect = lower value 1 | locus YJL166W, strain qcr8, stronger effect = lower value 0.944 | locus YKL160W, strain elf1, stronger effect = lower value 0.986 | locus YKR026C, strain gcn3, stronger effect = lower value 0.994 | locus YKR091W, strain srl3, stronger effect = lower value 1.01 | locus YLL001W, strain dnm1, stronger effect = lower value 0.923 | locus YLL026W, stronger effect = lower value 0.98 | locus YLL041C, strain sdh2, stronger effect = lower value 1 | locus YLR027C, strain aat2, stronger effect = lower value 0.987 | locus YLR258W, strain gsy2, stronger effect = lower value 0.988 | locus YLR320W, strain mms22, stronger effect = lower value 0.929 | locus YLR342W, strain FKS1, stronger effect = lower value 1.01 | locus YLR357W, strain rsc2, stronger effect = lower value 1.07 | locus YLR370C, strain arc18, stronger effect = lower value 1.02 | locus YLR384C, strain iki3, stronger effect = lower value 1.01 | locus YML120C, strain ndi1, stronger effect = lower value 0.928 | locus YMR058W, strain fet3, stronger effect = lower value 0.959 | locus YMR125W, strain sto1, stronger effect = lower value 1 | locus YMR129W, stronger effect = lower value 1.01 | locus YMR231W, strain pep5, stronger effect = lower value 1.02 | locus YNL209W, strain ssb2, stronger effect = lower value 1.02 | locus YNL248C, strain rpa49, stronger effect = lower value 0.987 | locus YNL322C, strain KRE1 (second series), stronger effect = lower value 1 | locus YNR049C, strain mso1, stronger effect = lower value 1 | locus YOR001W, strain rrp6, stronger effect = lower value 0.944 | locus YOR070C, strain gyp1, stronger effect = lower value 0.997 | locus YOR080W, strain dia2, stronger effect = lower value 1.02 | locus YOR083W, strain WHI5, stronger effect = lower value 0.979 | locus YOR106W, strain vam3, stronger effect = lower value 0.911 | locus YOR265W, strain rbl2, stronger effect = lower value 1.01 | locus YOR290C, strain snf2, stronger effect = lower value 0.887 | locus YPL078C, strain atp4, stronger effect = lower value 0.929 | locus YPL106C, strain sse1, stronger effect = lower value 1.03 | locus YPL240C, strain hsp82, stronger effect = lower value 0.974
